Source: PubChem (National Center for Advancing Translational Sciences (NCATS))
Shiga inhibitor: A qHTS for Small Molecule Inhibitors of Shiga Toxin | AID 2315, 2010 | inhibition, % at 38.7 µM | Vero cells, Shiga toxin protein synthesis inhibition reporter | 9.2% of 290,000 active; in the data active = inhibition mostly above about 28%, no sharp cut-off; inactive = mostly below about 43%; also: 0% is about no effect
CHX counter: Cycloheximide Counterscreen for Small Molecule Inhibitors of Shiga Toxin; cell reporter, cycloheximide protein synthesis inhibition counterscreen; max response, %; 12% of 300,000 active; AID 2314, 2010; in the data active = max response mostly above about 13%, no sharp cut-off; inactive = mostly below about 14%; also: read at 38.3 µM for the half of the compounds with a filed dose; 0% is about no effect
TbPYK inhibitor: qHTS of Trypanosoma Brucei Inhibitors; TbPYK enzyme, Kinase-Glo Plus ATP luminescence, 45 min; Potency, µM (top dose mostly 76.8 µM), inactives show top-dose activity, negative = inhibition, actives largely listed as inhibitors; 0.12% of 410,000 active; AID 624173, 2012; also: potency is read from the fitted curve at half-maximal effect; % is scaled to controls: 0 for no effect and ±100 for the full control effect; nearly all actives have a fitted effect of over 50% in size
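Quantitative HTS: titrated library compounds versus trypanosomal pyruvate kinase in TEA buffer (pH 7.2) containing KCl, MgCl2, BSA and Tween-20. Reactions were initiated with ADP, 130 uM final. Kinase-Glo Plus luminescence was read after 45 min at RT.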
LmPK inh: qHTS Assay for Inhibitors of Leishmania Mexicana Pyruvate Kinase (LmPK); 0.37% of 290,000 active; Q27686; AID 1721, 2009; Potency, µM (doses to about 57.5 µM), for inactives: at the highest dose activity change, negative = inhibition, actives largely listed as inhibitors; purified LmPK, Kinase-Glo ATP luminescence, 1 h; also: potency is read from the fitted curve at half-maximal effect; % is scaled to controls: 0 for no effect and ±100 for the full control effect
Target sequence (Q27686 whole entry, looked up): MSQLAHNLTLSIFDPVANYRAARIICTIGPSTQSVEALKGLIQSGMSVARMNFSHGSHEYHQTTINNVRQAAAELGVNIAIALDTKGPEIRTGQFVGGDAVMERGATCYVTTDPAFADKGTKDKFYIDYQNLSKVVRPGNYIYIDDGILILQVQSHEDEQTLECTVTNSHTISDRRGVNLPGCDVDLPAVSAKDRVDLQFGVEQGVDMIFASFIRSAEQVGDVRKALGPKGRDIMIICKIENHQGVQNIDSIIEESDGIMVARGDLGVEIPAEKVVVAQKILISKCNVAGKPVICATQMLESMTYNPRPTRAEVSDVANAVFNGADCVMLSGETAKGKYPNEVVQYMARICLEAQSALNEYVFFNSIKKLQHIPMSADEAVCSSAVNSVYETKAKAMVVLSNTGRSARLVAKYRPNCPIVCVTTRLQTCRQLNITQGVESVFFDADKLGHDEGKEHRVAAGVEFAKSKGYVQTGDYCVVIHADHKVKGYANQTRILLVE
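ATP generated from ADP (0.1 mM) and PEP (0.5 mM) by 0.1 nM LmPK over 1 h at room temperature (pH 7.2 imidazole buffer) was detected by coupled luciferase luminescence. Values were normalized to uninhibited and no-enzyme wells.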
RE007 growth inh: qHTS Assay for Inhibitors of the HIV-1 protein Vpr | S. pombe RE007 Vpr strain, BacTiter-Glo ATP luminescence, 24 h | Potency, µM (titrated, usually from 92.2 µM), inactives show top-dose activity change, negative = less growth, usual class: inhibitors | AID 651644, 2012 | 0.21% of 360,000 active; active = well fitted falling curve with a large enough effect; inconclusive = small, poorly fitted or top-dose-only effect; inactive = no such curve, though single readings can be large or run the other way; also: potency is read from the fitted curve at half-maximal effect; % is scaled to controls: 0 for no effect and ±100 for the full control effect; nearly all actives have a fitted effect of over 50% in size
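Fission yeast strain RE007, carrying one chromosomally integrated HIV-1 vpr copy, was seeded at OD 0.01 in PMG+AL medium with 23 nL pinned compound. After 24 h at 30 °C and 99% humidity, viability was read by BacTiter-Glo luminescence.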
FBPA Giardia inh: qHTS Assay for Inhibitors of Fructose-1,6-bisphosphate Aldolase from Giardia Lamblia; purified Giardia FBPA; AID 2451, 2010; 0.71% of 290,000 active; Potency, µM (highest dose often 59.6 µM), for the others: top-dose activity, negative = inhibition, hits mostly inhibitors; also: potency is read from the fitted curve at half-maximal effect; % is scaled to controls: 0 for no effect and ±100 for the full control effect; nearly all actives have a fitted effect of over 55% in size
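40 nM FBPA preincubated 10 min at RT with compound (up to 57.5 uM final), then substrate plus GAPDH/TPI/NAD/arsenate coupling and diaphorase/resazurin added. Fluorescence read after 20 min at RT, 525/598 nm.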
An asterisk follows results filed as active; ? = inconclusive; · = not tested or not shown; + = active, no number; ! = not active in a repeat; [ ] = remark or other dose. The entries come from a sample that favours hits as a whole. Unless noted, calls follow the shape of the dose curve; as a rule, active = well fitted curve in the direction sought with a large enough effect; inconclusive = small, poorly fitted or top-dose-only effect, or another doubt; inactive = no such curve, though single readings can be large; an effect the other way counts as inactive or inconclusive.

SMILES	Shiga inhibitor	CHX counter	TbPYK inhibitor	LmPK inh	RE007 growth inh	FBPA Giardia inh
COc1cc(/C=N/NC(=O)c2cc(C)oc2C)ccc1O	28	9	2%	-1%	2%	0%
O=c1c(-c2ccc(Cl)cc2)cnc2n1CCS2	67*	29*	-8%	-5%	26%	0%
O=C(Nc1ccccc1)c1ccc(Br)o1	+!	44*	-6%	-23%	-6%	-11%[89.2 µM]
O=[N+]([O-])c1ccc2nc(-c3ccccc3)n(OCc3ccc(Cl)cc3)c2c1	18	18*	-4%	12%	14%	-3%
O=S(=O)(c1ccc2c(c1)OCCO2)N1CCN(S(=O)(=O)c2ccc(F)cc2F)CC1	1	-2	·	·	·	·
COC(=O)CC(NC(=S)NC(=O)c1ccccc1)c1ccc(Br)cc1 (configuration not stated)	10	5	2%	3%	-1%	8%
COc1ccc(OCc2cc(C(=O)N[C@H]3CCCCNC3=O)no2)c(Cl)c1	58*	49*	0%	-1%	-16%	·
O=C(NCc1ccccc1)c1cccc(COc2cc(Cl)ccc2Cl)c1	118*	41*	-9%	9%	·	6%
O=C(COc1ccc(Br)cc1Cl)NC(=S)Nc1ccccn1	115*	76*	7%	3%	14%	?
COc1cc(CN2CCCC(C(=O)c3ccc4c5c(cccc35)CC4)C2)cc(OC)c1O (configuration not stated)	1	-2	-18%	0%	-12%	7.9µM*
O=C(CCSCCc1ccccn1)Nc1cccc([N+](=O)[O-])c1	38	25	2%	1%	-14%	-15%
O=C1NC2(CCCCC2)C(=O)N1/N=C/c1ccccc1Br	37	23*	3%	3%	-11%	3%
Cc1cc(C(F)(F)F)c2c(N)c(C(=O)NCc3ccc(Cl)cc3)sc2n1	·	·	-11%	·	-10%	·
Cc1cccc2cc(/C=N/Nc3ccc(C(=O)O)cc3)c(Cl)nc12	128*	68*	-1%	2%	8%	2%
COc1ccc(/C=C/c2ccccc2)cc1C1C2C=CCCC2(C)C(=O)N1Cc1ccccc1 (configuration not stated)	115*	49*	·	·	·	2%
CCc1ccc(N2CC(C(=O)Nc3nc4ccc(S(C)(=O)=O)cc4s3)CC2=O)cc1 (configuration not stated)	67*	17*	2%	7%	3%	-6%
Cc1cccc(-c2cc3nc(C)cc(=O)n3[nH]2)c1	·	·	-1%	·	-2%	·
O=S(=O)(c1ccccc1)N(F)S(=O)(=O)c1ccccc1	·	·	3%	·	7%	·
Cc1cc(C)c2c(N)c(C(=O)Nc3ccc(F)cc3)sc2n1	92*	45*	-3%	1%	12%	-8%
O=C(Nc1ccc(-n2cnnn2)cc1)c1cn2ccccc2n1	30	22*	0%	-1%	-8%	4%
S=c1[nH]nc(Cc2ccccc2)n1-c1cccc2ccccc12	-1	-4	3.5µM*	10µM*	13%	2%
COc1cccc(OCCSc2nnc3sc4ccccc4n23)c1	21*	40*	5%	4%	16%	16µM*
OCCN1CCN(C(=S)c2ccc(Cl)cc2)CC1	-3	-1	?	-5%	18%	-17%
CCN(CC)c1ccc(/C=N\NC(=O)c2cccc3cc[nH]c23)cc1	43*	32*	4%	0%	-6%	-5%
CCn1nc(NC(=O)C2CCCO2)c2cc3cc(C)ccc3nc21 (configuration not stated)	31	14	-13%	0%	23%	-4%
SMILES	Shiga inhibitor	CHX counter	TbPYK inhibitor	LmPK inh	RE007 growth inh	FBPA Giardia inh
Cc1nnc(SCc2ccc(F)cc2)s1	55*	28*	-4%	-7%	0%	0%
CCOc1cc(CNc2ccccc2SC)ccc1O	-9	23	·	-8%	·	?
Cc1cc(C(=O)COC(=O)c2ccc[nH]c2=O)c(C)n1-c1ccc(Br)cc1	27*	48*	4%	0%	3%	18%
CCOC(=O)Cc1csc(NC(=O)Cc2ccc(C)cc2)n1	11	-1	3%	5%	4%	4%
COc1ccc(NC(=O)CSc2nc3c(oc4ccccc43)c(=O)n2-c2ccc(C)c(C)c2)cc1	·	·	-8%	·	·	·
CCOc1ccc(NC(=O)CC2C(=O)N(c3ccc(C)cc3)C(=O)N2Cc2ccc(OC)cc2)cc1 (configuration not stated)	·	·	0%	·	·	·
CCc1ccccc1NC(=O)CCCSc1nc2ccccc2s1	13	12*	-15%	4%	1%	2%
Cc1cccc(NC(=O)Cc2coc3ccc4ccccc4c23)n1	-8	-2	-5%	6%	?	-16%
COc1cccc(C(=O)/C=C/Nc2ccc(S(=O)(=O)Nc3cccc(C(C)=O)c3)cc2)c1	97*	57*	0%	5%	6%	2%
CC(=O)Oc1ccc(N2C(=O)[C@@H]3[C@H](C2=O)[C@H]2c4ccccc4C=NN2[C@@H]3C(C)=O)cc1	12	-2	-6%	-9%	5%	2%
COc1ccc(CC(=O)N2CCCC(CNC(=O)c3ccccc3Cl)C2)cc1 (configuration not stated)	33*	12	-2%	12%	11%	7%
CC1Cc2ccccc2N1C(=O)COc1ccc2c(c1)OCO2 (configuration not stated)	74*	34*	2%	-6%	-8%	0%
NC(=O)c1nn(-c2ccccc2)nc1N	16	18*	2%	-15%	2%	-12%
CCOC(=O)C1CCN(Cc2ccc3ccccc3c2)CC1	-10	1	12%	-1%	2%	-27%
COc1cc2c(cc1OC)CN(c1ccc(C(F)(F)F)cn1)CC2	53*	21*	-2%	5%	?	-3%
Cc1nc2cc(CO)ccc2n1C	-7	-3	3%	-4%	10%	-11%
O=C(CN1CC(c2ccccc2)CC1=O)OCc1ccccc1F (configuration not stated)	97*	44*	-8%	5%	4%	4%
COCCCn1c(=S)[nH]c2sc3c(c2c1=O)CCCS3	91*	40*	-21%	?	7%	-6%
Cc1ccc(C(CC(=O)c2ccc(Cl)cc2)C(=O)O)cc1 (configuration not stated)	2	0	-8%	-5%	-13%	0%
Cn1c(SCC(=O)c2ccc(-c3ccccc3)cc2)nnc1-c1ccco1	29*	28*	0%	1%	-5%	-28%
COC(=O)[C@@]1(Sc2ccc(C)cc2)CC(=O)N(C(=O)c2ccccc2)[C@@H]1c1ccccc1	·	·	5%	·	15%	·
COc1ccc(OC)cc1	·	·	3%	·	-7%	·
Cc1ccc(Cn2c(=O)n(CCc3ccccc3)c(=O)c3sc4ccccc4c32)cc1	·	·	-1%	·	·	·
CSc1ncccc1C(=O)OCc1ccccc1	87*	31*	0%	-6%	-23%	2%
O=C(NCC(c1ccc(Cl)cc1)N1CCCCC1)c1ccccc1F (configuration not stated)	·	·	9%	·	·	·
COc1ccc(OCc2nnc(SCC(=O)NC3CC4CCC3C4)o2)cc1 (configuration not stated)	44	28*	-1%	-1%	23%	2%
